# Results published in PubChem BioAssay AID2732 (Emory University Molecular Libraries Screening Center, 2010).
# “And” between values parts separate entries of the source, which are not always exact repeats. Identical values can stand only once. Screen size: about 220,000 compounds; about 8,200 (3.7%) were called active.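 The calls were made as follows: active = compounds that reduced the stress-induced luciferase reporter signal by more than about 70% of percent inhibition (limit read from the data); inactive = the rest.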 The entries come from a sample that favours actives as a whole. A structure can be active in one record and inactive in another.
# Experiment: inhibitors of CHOP promoter induction, primary screen, cell-based, unfolded protein response, luciferase reporter (AID 2732);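 also: 0% = tunicamycin plus vehicle and 100% = wells without tunicamycin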
# Settings: CHO-K1 CHOP-promoter luciferase, tunicamycin-induced, 15-18 h; at 10 µM; stronger effect = higher value
row,SMILES,inhibition
1,Brc1ccc(-c2n(-c3ccccn3)c3ccccc3[n+]2-c2ccccn2)cc1,24.6% (inactive)
2,N#CCc1ccc(OC(=O)c2cccnc2)cc1,12.3% (inactive)
3,O=C(Nc1cccnc1)c1cc([N+](=O)[O-])ccc1Cl,-9.19% (inactive)
4,Cc1ccc(-n2nc(C)c(/C=N/NC(=O)c3cccs3)c2Cl)cc1,99.7% (active)
5,CC1=C/C(=N\OS(=O)(=O)c2ccccc2)C=CC1=O,108% (active)
6,CC(C)(C)C(=O)Cn1c(NCCO)nc2ccccc21,9.85% (inactive)
7,CCOC(=O)CN/C=C(\C#N)c1ccc(F)cc1,-6.58% (inactive)
8,COc1ccc(N=Nc2ccc(O)c(P(=O)(c3ccccc3)c3ccccc3)c2)cc1,2.83% (inactive)
9,CCn1c2ccccc2c2cc(NC(=O)CNC)ccc21,5.95% (inactive)
10,CC1(C)Oc2ccc3ccc(=O)oc3c2/C(=C/NCCO)C1=O,7.95% (inactive)
11,CCOC(=O)N1CCN(C(=O)c2ccc(S(=O)(=O)c3ccc(C)cc3)c(NC(C)=O)c2)CC1,33.2% (inactive)
12,Cc1cc2cc3c(cc2nc1SCC(=O)Nc1c(C)cccc1C)CCC3,79.2% (active)
13,Cc1nc(C)c(C(=O)N(c2ccc(C)c(C)c2)C(C(=O)NCc2ccco2)c2ccccc2)s1 (stereo not given),-35.7% (inactive)
14,O=C(Nc1cccn(Cc2ccccc2Cl)c1=O)NC1CCCCC1,26.3% (inactive)
15,C=CCC(Nc1ccccc1)c1cccc(OC)c1OC (stereo not given),29.3% (inactive)
16,CN(c1ccccc1)S(=O)(=O)c1ccc(Cl)c(C(=O)OCC(=O)NCc2ccco2)c1,29.9% (inactive)
17,Cc1nc(C(=O)N2CCCC(C(=O)c3ccc(Cl)cc3)C2)cs1 (stereo not given),-9.72% (inactive)
18,Cc1ccc(NC(=S)N2CCCC(c3ccccc3)=N2)cc1,16.8% (inactive)
19,COc1ccc(-c2cn3ccc(C)cc3n2)cc1,59.3% (inactive)
20,O=C(Nc1ccccc1C(F)(F)F)N1CCCC1c1cccnc1 (stereo not given),4.33% (inactive)
21,CS(=O)(=O)c1ccc2nc(NC(=O)c3ccc(N4CCCC4=O)cc3)sc2c1,-17% (inactive)
22,COc1cccc(NC(=O)CN2CCN(c3nc(-c4cccc(OC)c4)cs3)CC2)c1,19.3% (inactive)
23,CCNc1nc(Oc2ccc(C(=O)OC)cc2)nc(N2CCOCC2)n1,-6.61% (inactive)

row,SMILES,inhibition
1,CSc1nc(C)nc2c1c(=O)n(C)c(=O)n2C,11.2% (inactive)
2,CCCc1cc(-c2nc(-c3ccc(C)cc3)cs2)ccn1,39.6% (inactive)
3,Cc1ccc(-c2nn(-c3ccccc3)cc2/C=C/C(=O)Nc2cccc(S(N)(=O)=O)c2)cc1,88.3% (active)
4,CNc1nc(Nc2ccc(C)c(Cl)c2)nc(N)c1[N+](=O)[O-],81.6% (active)
5,CN(C)c1cc(-c2ccc(F)cc2)oc(=O)c1Cl,12.7% (inactive)
6,CCc1ccc(S(=O)(=O)NCC(O)COc2ccc(OC)cc2)cc1 (stereo not given),16.3% (inactive)
7,O=c1c2ccccc2nc(CSc2nnnn2-c2ccccc2)n1-c1ccccc1,32.4% (inactive)
8,Cc1ccc(OCC(=O)N/N=C\c2ccco2)c(C)c1,12.7% (inactive)
9,Cn1c(SCC(=O)Nc2ccc(Br)cc2F)nnc1-c1ccco1,24.1% (inactive)
10,CCOc1ccc(N=Cc2c(O)n(-c3cccc(C)n3)c(=O)c3ccccc23)cc1,-5.5% (inactive)
11,Cc1cc(C)cc(NC(=O)NC2CCN(CC(=O)Nc3cccc(Cl)c3C)CC2)c1,14.5% (inactive)
12,COc1ccc(CC(=O)NC(C)CCc2ccccc2)cc1 (stereo not given),-12.2% (inactive)
13,Cc1cc(C)c(C#N)c(SCC(=O)Nc2ccccc2)n1,41.3% (inactive)
14,CCC(=O)c1ccc(OCC(O)CN2CCN(c3cccc(C(F)(F)F)c3)CC2)cc1 (stereo not given),84.2% (active)
15,N#Cc1ccccc1NC(=O)COc1c(Br)cc(Br)c2cccnc12,88.1% (active)
16,COc1cc(OC)c(OC)cc1/C=N/Nc1ncnc2c1[nH]c1ccc(C)cc12,-33.8% (inactive)
17,O=C1/C(=C/c2cccs2)SC(=S)N1C1CCS(=O)(=O)C1 (stereo not given),8.4% (inactive)
18,C/C(=N/Nc1nc(-c2ccccc2)c(CC(=O)O)s1)c1ccccc1,-18.2% (inactive)
19,FC(F)(F)Oc1ccc(-c2cn3cccnc3n2)cc1,2.48% (inactive)
20,C/C(=N/NC(=O)c1ccn(C)n1)c1ccncc1,12.5% (inactive)
21,Cn1c(Cc2cccc3ccccc23)nnc1SCC(=O)N1CCN(c2cccc(Cl)c2)CC1,78.6% (active)
22,Nc1nonc1-c1nc2ccccc2n1Cc1ccc(F)cc1,84.3% (active)
23,CNC(=S)NNC(=O)c1oc2nc(-c3ccccc3)cc(-c3ccco3)c2c1N,-27.7% (inactive)

row,SMILES,inhibition
1,O=C1/C(=C/c2coc3ccc(O)cc3c2=O)SC(=S)N1c1ccccc1,-12.8% (inactive)
2,O=C(CN1CCCCCC1)Nc1ccc(Br)cc1Br,84.9% (active)
3,COC(OC)c1ccnc(SCc2ccccc2Cl)n1,15.3% (inactive)
4,O=S(=O)(NCCc1csc(-c2ccccc2)n1)c1cccnc1,10.5% (inactive)
5,Cc1cccc(C2C3=C(CCCC3=O)N=C3c4ccccc4C(=O)C32)c1 (stereo not given),19.4% (inactive)
6,CCCc1nc(-c2cc3cc(C)ccc3[nH]c2=O)no1,14.6% (inactive)
7,Cn1nc(C(F)(F)F)c(C(=O)Nc2cccc(C(F)(F)F)c2)c1SCc1ccc(Cl)cc1,80.9% (active)
8,COc1cc(CN(C)Cc2nc3cc(C(F)(F)F)ccc3c(=O)[nH]2)ccc1OC(F)F,34.5% (inactive)
9,O=C(c1c(Cl)cccc1Cl)N1CCN(c2cccc3[nH]ccc23)CC1,12.1% (inactive)
10,COC(=O)c1c(C(=O)OC)c2n(c1C)CCS2,14.2% (inactive)
11,CS(=O)(=O)N(CC(=O)Nc1ccc(Cl)c(Cl)c1)C1CCCCC1,99.8% (active)
12,N#CC(C(=O)c1ccc(S(=O)(=O)N2CCCCCC2)cc1)c1nc2ccccc2[nH]1 (stereo not given),101% (active)
13,CCC(C)(C)NC(=O)C(c1ccc(O)cc1)N(C(=O)Cn1nnc2ccccc21)c1ccc(NC(C)=O)cc1 (stereo not given),4.95% (inactive)
14,COc1cc(C(F)(F)F)c(C(=O)N(C)c2ccc(Cl)cc2)cn1,13.6% (inactive)
15,O=S(=O)(c1ccc(F)cc1)N1CC=C(c2ccccc2)CC1,5.87% (inactive)
16,CCOc1ccccc1N1CN(Cc2ccccc2)CNC1=S,3.01% (inactive)
17,CCCN(c1ccc(C)cc1)c1nc(=O)c2cccnc2s1,12.3% (inactive)
18,COc1ccc(Cn2cccc(NC(=O)Nc3ccc(C#N)cc3)c2=O)cc1,62.7% (inactive)
19,COc1ccc(C(CCN(Cc2ccc(OC)c(OC)c2)C(=O)CCl)c2ccccc2)cc1 (stereo not given),106% (active)
20,Cc1sc2nc(CSCC(=O)Nc3c(Cl)cccc3Cl)[nH]c(=O)c2c1C,0.31% (inactive)
21,CCOC(=O)CNC(=O)CSc1nc2cccnc2n1CC,5.31% (inactive)
22,Cc1nc(Nc2ccc3c(c2)OCCO3)c2nnn(Cc3ccccc3Cl)c2n1,69.6% (inactive)
23,CN(c1ccccc1)S(=O)(=O)c1ccc(Cl)c(C(=O)OCC(N)=O)c1,7.63% (inactive)

row,SMILES,inhibition
1,O=[N+]([O-])c1cc(Cl)cc(/C=N/NC(=S)Nc2cc(S(=O)(=O)N3CCOCC3)ccc2Cl)c1O,24.1% (inactive)
2,O=C(/C=C/Nc1ccc(S(=O)(=O)Nc2cnc3ccccc3n2)cc1)c1cccnc1,12.4% (inactive)
3,Cc1ccccc1NC(=O)Nc1ccccc1N1CCCCC1,28.6% (inactive)
4,CO/N=C/c1ccc(N2CCN(C(=O)c3cccc(Cl)c3)CC2)c([N+](=O)[O-])c1,71.8% (active)
5,Cc1noc(C)c1/C=N/Nc1ccc2ccccc2n1,16.5% (inactive)
6,Cc1ccc(NC(=O)CC(=O)Nc2ccc(C)cc2)cc1,20.6% (inactive)
7,O=C(NC1CC1)C1=C[C@H](c2c[nH]c3ccccc23)C[C@H](OCc2ccc(CO)cc2)O1,0.14% (inactive)
8,Cc1ccc(NC(=O)Nc2cccc(C(F)(F)F)c2)nc1,-25.1% (inactive)
9,COCCn1c(CN(Cc2ccccc2)Cc2ccccc2)nc2c1c(=O)n(C)c(=O)n2C,63.3% (inactive)
10,NS(=O)(=O)c1ccc(NC(=O)COC(=O)c2cc3ccccc3oc2=O)cc1,5.84% (inactive)
11,Oc1[nH]c2ccc(Br)cc2c1N=Nc1nn[nH]n1,-5.13% (inactive)
12,Cc1ccc(NC(=S)NC(=O)/C=C/c2ccc(Cl)cc2)cc1,17.9% (inactive)
13,CC(C)=CCC/C(C)=C/C(=O)O,-11.9% (inactive)
14,CCOC(=O)CSc1nccc(N(C)C)c1C#N,74% (active)
15,CCOC(=O)CN(C(=O)COc1nc(-c2ccccc2)cc(C)c1C#N)c1ccc(F)cc1,5.71% (inactive)
16,O=C(Nc1ccc(Br)cn1)C1CCN(S(=O)(=O)c2cccs2)CC1,42.9% (inactive)
17,CCCCc1nc(NCc2ccccc2)c(C#N)c2c1CCCC2,54.3% (inactive)
18,CC(C)c1ccc2c(c1)c(SC(C)(C)C)c(CC(C)(C)C(=O)O)n2Cc1ccc(Cl)cc1,-15.8% (inactive) and 96.6% (active)
19,CC1(C)CC(CNCCC(c2ccc(F)cc2)c2ccco2)CCO1 (stereo not given),10.6% (inactive)
20,O=C(Cc1csc(Nc2nc(=S)[nH]c3ccccc23)n1)NCCCN1CCN(c2cccc(Cl)c2)CC1,79.8% (active)
21,COc1ccc(N=C(C)c2sc3ccccc3c2O)cc1,1.74% (inactive)
